Source: PubChem BioAssay AID1851 (National Center for Advancing Translational Sciences (NCATS), 2009)
Out of some 16,000 compounds screened, about 5,800 (36%) were called active. About 23% were inconclusive and are not listed. The list shows a part of the results. A number with no mark means an inactive call. Calls come from the whole dose curve; as a rule, active = well fitted curve in the direction sought with a large enough effect; inconclusive = small, poorly fitted or top-dose-only effect, or effect the other way; inactive = no such curve, though single readings can be large or run the other way.

Target: Cytochrome P450 2C19 (Homo sapiens) (UniProt P33261)
Sequence (P33261 whole entry, looked up): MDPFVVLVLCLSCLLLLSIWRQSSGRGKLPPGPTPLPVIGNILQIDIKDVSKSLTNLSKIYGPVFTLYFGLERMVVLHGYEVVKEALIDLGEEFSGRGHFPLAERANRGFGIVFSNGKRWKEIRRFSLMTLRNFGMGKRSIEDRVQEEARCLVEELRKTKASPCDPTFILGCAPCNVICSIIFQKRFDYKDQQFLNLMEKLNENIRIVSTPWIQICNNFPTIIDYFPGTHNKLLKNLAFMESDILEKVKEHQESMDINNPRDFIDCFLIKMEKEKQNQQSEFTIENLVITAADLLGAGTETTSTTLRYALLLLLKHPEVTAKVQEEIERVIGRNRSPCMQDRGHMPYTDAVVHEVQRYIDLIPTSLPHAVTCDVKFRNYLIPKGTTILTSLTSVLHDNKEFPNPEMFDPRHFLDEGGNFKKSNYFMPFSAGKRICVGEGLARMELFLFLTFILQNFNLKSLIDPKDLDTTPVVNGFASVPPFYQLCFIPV
Assay: Cytochrome panel assay with activity outcomes
Settings: recombinant CYP, pro-luciferin dealkylation, luminescence, p450-cyp2c19; series mostly up to 57.1 µM; activity, negative = inhibition: at the top concentration
% is set by controls: 0 for no effect and ±100 for the full control effect.

Compound | activity, negative = inhibition | AC50
Cc1ccc(NC(=O)N/C=C/c2ccc(Cl)cc2)cc1 | -10% | –
COC(=O)c1cnn(C(=O)c2ccccc2Br)c1N | – | 8.91 µM (active)
N#Cc1cc(-c2ccc(Cl)cc2)cnc1Sc1ccccc1 | – | 4.47 µM (active)
CS(=O)(=O)Nc1cccc(-c2ccc3ncnc(NCc4cccs4)c3c2)c1 | – | 15.8 µM (active)
Cc1cccc(CSCCNC(=O)c2ccc(N(C)S(=O)(=O)c3ccccc3)cc2)c1 | – | 1.12 µM (active)
Cc1cc([N+](=O)[O-])nn1CC(=O)NNC(=S)Nc1ccc(F)cc1 | -23.1% | –
CCc1ccc(C(=O)N2CCC(c3nc4ccccc4s3)CC2)cc1 | – | 14.1 µM (active)
CN(Cc1ccco1)c1ncncc1-c1cccnc1 | – | 10 µM (active)
O=[N+]([O-])c1c(NCCO)cc(Sc2nc3ccccc3s2)c2nonc12 | – | 2.51 µM (active)
NNC(=O)c1nn(-c2ccc(Cl)cc2)ccc1=O | 86.7% | –
CN(C)CCCNC(=O)c1cc2c3ccccc3n(C)c2s1 | -26.7% | –
CC(C)C(=O)N[C@H]1CCCN1C(=O)/C=C\c1ccccc1 | -19.8% [at 11.4 µM] | –
CC(C)N=C(N)/N=C(\N)Nc1ccc(Cl)cc1 | -16.3% [at 25.6 µM] | –
Cc1ccc(NC(=O)C(C)N2C(=O)C3C4CC(C(Br)C4Br)C3C2=O)cc1 (stereo not drawn) | – | 12.6 µM (active)
CC[N+](C)(C)c1cccc(O)c1 | 3.62% | –
Fc1ccc(COc2ccc(Br)cc2CNCc2ccncc2)cc1 | – | 0.1 µM (active)
Cc1ccc(S(=O)(=O)N(Cc2ccccc2)c2ccccc2C(=O)NCc2ccco2)cc1 | – | 3.55 µM (active)
Clc1ccccc1-c1cncnc1NCc1cccs1 | – | 1.58 µM (active)
CC(C)[C@@H](OCc1ccccc1)[C@H](C)/C=N\OC[C@@H](O)[C@@H]1O[C@@H]2OC(C)(C)O[C@@H]2[C@H]1O | -18.3% [at 11.4 µM] | –
O=C(COc1ccc2ccccc2c1Br)NNC(=O)Nc1ccccc1 | – | 3.55 µM (active)
CC(C)NCCCOc1ccc(Cl)cc1Br | – | 8.91 µM (active)
COc1cccc(CNCc2ccc(SC)cc2)c1OC | – | 0.251 µM (active)
CCN1CCC[C@@H]1CNC(=O)c1cc(S(N)(=O)=O)ccc1OC | -20.4% | –
Cc1ccc(CN2C(=O)CCC2C(=O)NCc2cccnc2)cc1 (stereo not drawn) | – | 22.4 µM (active)

Compound | activity, negative = inhibition | AC50
c1ccc(C2=NN[C@@H]3c4ccccc4-c4ccccc4N3C2)cc1 | -22.1% [at 11.4 µM] | –
CN(C)/C=C/C(=O)c1ccc(Cl)cc1 | – | 11.2 µM (active)
CCS(=O)(=O)c1ccc2c(c1)N(S(C)(=O)=O)CC(C(=O)NCCOC)O2 (stereo not drawn) | -18.7% | –
CN(C)CCNC(=O)c1cc(Br)ccc1Cl | -28.6% | –
Cn1c(-c2ccc(CN3CCCCC3)o2)nc2ccccc21 | -21.4% | –
COc1ccc2[nH]cc(CCNc3ccnc(-c4cccnc4)n3)c2c1 | – | 1 µM (active)
COc1ncc2ncc(=O)n(C)c2n1 | 4.02% | –
NC(=O)N1c2ccccc2C=Cc2ccccc21 | -26.8% [at 25.6 µM] | –
CCOc1ccc(N(C(C)C(=O)N/N=C(\C)c2cccc(NC(=O)c3ccccc3)c2)S(C)(=O)=O)cc1 (stereo not drawn) | – | 3.98 µM (active)
COc1ccc(NC(=O)N2CCC3(CC2)CCN(S(=O)(=O)c2ccccc2)CC3)cc1 | -14.2% | –
O=C(CSc1nnc(-c2ccccn2)n1Cc1ccco1)Nc1ccc2c(c1)OCO2 | – | 6.31 µM (active)
O=C(c1cccc(F)c1)N1CCC2(CCN(Cc3nccs3)CC2)CC1 | – | 1.58 µM (active)
CCNc1ncc2nc(-c3cn(C)c4ccccc34)c(=O)n(C)c2n1 | -18.4% | –
CCOC(=O)c1cc(CC)sc1NC(=O)C(c1ccccc1)c1ccccc1 | – | 8.91 µM (active)
Cc1noc(C)c1-c1ccc2ncnc(NCc3cccs3)c2c1 | – | 1.26 µM (active)
Cc1cc(C)cc(-n2c(C)cc(C=C(C#N)C#N)c2C)c1 | – | 5.62 µM (active)
COc1cc(/C=N/O)cc(Br)c1OCc1ccc(Cl)cc1 | – | 1.58 µM (active)
O=C(Nc1ccccc1)N1CC2(CCN(C(=O)c3cnccn3)CC2)C1 | 0.474% | –
COc1cccc(Cn2c(=O)c(-c3cn(C)c4ccccc34)nc3cncnc32)c1 | -42.6% | –
C/C(CCN1CCCc2nc(C)c(C)cc21)=N\OC[C@@H](O)[C@@H]1O[C@@H]2OC(C)(C)O[C@@H]2[C@H]1O | -36.9% [at 11.4 µM] | –
NS(=O)(=O)c1ccc(N=Nc2nc3[nH]c(=O)[nH]c(=O)c3[nH]2)cc1 | -0.933% [at 11.4 µM] | –
COc1ccc2nc(SCC(=O)Nc3ccc4c(c3)OCCO4)[nH]c2c1 | – | 10 µM (active)
Cc1cc2c(c(=O)o1)[C@@H](O)[C@H]1O[C@@H]1C2=O | -1.32% [at 11.4 µM] | –
Cn1c(N)c(C(=O)CSc2ccc3c(c2)OCCO3)c(=O)n(C)c1=O | – | 5.62 µM (active)
